Our source for the activation values is PubChem BioAssay AID493084 (National Center for Advancing Translational Sciences (NCATS), 2011).

The structures appear in SMILES notation. In all, about 360,000 compounds went through this assay and about 650 (0.18%) were called active. The sample as a whole holds a higher share of actives than the screen did. Values without a mark were called inactive. No stated cut-off is given here; in the data, active means activation above about 30%; inactive means the rest.

Sequence of Thyrotropin-releasing hormone receptor (Homo sapiens) (P34981 whole entry, looked up): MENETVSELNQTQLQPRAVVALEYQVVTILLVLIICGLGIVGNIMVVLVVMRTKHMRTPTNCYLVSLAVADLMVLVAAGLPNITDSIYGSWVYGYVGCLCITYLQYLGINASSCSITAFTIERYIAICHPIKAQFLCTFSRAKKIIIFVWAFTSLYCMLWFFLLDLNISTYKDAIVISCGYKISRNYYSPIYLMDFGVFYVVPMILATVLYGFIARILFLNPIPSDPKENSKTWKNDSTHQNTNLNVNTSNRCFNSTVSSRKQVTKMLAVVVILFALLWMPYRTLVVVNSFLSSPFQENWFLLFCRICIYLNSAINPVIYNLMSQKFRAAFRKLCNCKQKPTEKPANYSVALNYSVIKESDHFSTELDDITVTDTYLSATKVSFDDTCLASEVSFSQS

The experiment concerns the target Thyrotropin-releasing hormone receptor (Homo sapiens) (UniProt P34981). Nature of the experiment: qHTS for Small Molecule Agonists and Allosteric Enhancers of Human TRH Receptor: Primary Screen for Agonists. Further: 0% is about no effect. To be noted: TRHR cells, calcium flux fluo-8, FDSS agonist mode; at 2 µM; stronger effect = higher value. An excerpt:
NIH Chemical Genomics Center [NCGC] NIH Molecular Libraries Probe Centers Network [MLPCN] MLPCN Grant: MH089816-01 Assay Submitter (PI): Marvin Gershengorn This project aims to identify small drug-like molecules that activate (agonists) the thyrotropin releasing hormone (TRH) receptor (TRHR) or enhance its TRH-stimulated activity (allosteric enhancers). TRHR, a drug-accessible cell surface receptor expressed in specific brain regions, and its ligand TRH have been implicated in several central nervous system disorders, including depression and anxiety. Small molecule TRHR agonists or allosteric enhancers that are metabolically stable and able to cross the blood-brain barrier might serve as probes to elucidate the roles of brain TRH receptors in animal models, and might be valuable as lead compounds for the development of drugs to treat patients with central nervous system disorders. Upon TRHR-Gq activation in TRHR cells, intracellular calcium is released from stores in the endoplasmic reticulum. […] This primary screen measures compound-induced activation of calcium release.
For the HTS assay freshly prepared cells are plated at a density of 2000/well in 3 ul of complete DMEM medium containing 10% serum in 1536-well plates and cultured over night at 37 C in a humidified incubator with 5% CO2. The next day, 2 ul of a no wash calcium dye (ABD Bioquest) was added to the cells and plates were incubated at room temperature for 1 hour. For the assay, assay plates were loaded into the FDSS kinetic plate reader. A 10 cycle (1 second/cycle) baseline measurement is taken and then the FDSS online 1536 pintool delivers 23 nl of compound library (as well as TRH controls) to the plate. The plate is measured for kinetically at 1 cycle/sec for 180 seconds and is considered to be the agonist portion of the assay (eg, compounds which activate a positive calcium response during this portion are flagged as potential agonists). Following the 180 second read, 1 ul of either an EC20 (positive modulation assay) is delivered by an onboard pipette head. Measurements are taken kinetically for an additional 180 seconds. TRHR FDSS Screening Protocol 1. Reagent, 3 uL 2000 cells/well 1536 TC treated Black plate in media containing 10% FCS 2. Time, 18 hours, 33.5C 5% CO2 (cells grown at 37C) 3. Reagent, 2 uL ABD fluo-8 Ca dye 4. Time, 30 min-1.5hrs hours, Room temp (6 plates/batch) 5. Detector, EX 480/EM 530C, FDSS 10 cycles baseline (1sec/cycle) 6. Compound, 23 nL of stock solution from library 7. Detector, EX 480/EM 530C, FDSS […] (1sec/cycle) Agonist mode 8. Compound, 1 ul EC20 of TRH made up in HEPES HBSS, 10 nM final 9. Detector, EX 480/EM 530C, FDSS 100 cycles (1sec/cycle) Potentiator mode
(In general: qHTS replaces the single test concentration by a dilution series.)
Turning to `CCC(=O)Nc1ccc(C)cc1-c1nc2ccccc2n(Cc2ccccc2)c1=O`, the activation is 0.131%.
With `Cc1c(NC(=O)C(C)(C)C)cccc1-c1nc2ccccc2s1`, the activation was 1.53%.
For `C=CCSc1nnc(N2C(=O)C(O)=C(C(=O)c3ccco3)C2c2ccc(F)cc2)s1` (stereo not drawn) the value was 48.4% (active); for `CC1CCCN(c2csc3ccc(F)cc3c2=O)C1` (stereo not drawn), 0.824%.
The result for `CCOC(=O)c1ccc(-c2ccc(/C=C(\C#N)C(=O)Nc3ccc(C)cc3)o2)cc1` reads 1.6%; that for `Cc1cccc(CC(=O)N2CC(=O)Nc3ccc(F)cc3C2c2ccccc2)c1` (stereo not drawn), -0.138%; that for `COc1ccc(NC(=O)c2ccc3oc(=O)c(S(=O)(=O)c4ccc(F)cc4)cc3c2)c(OC)c1`, -0.513%.
On to `Cc1ccc(C)c(Cn2c(=O)n(CCC(=O)NCc3ccc4c(c3)OCO4)c(=O)c3sccc32)c1`, for which the activation was -0.659%.
With `CCC(C)Nc1oc(-c2ccc(COc3ccc(Cl)cc3)o2)nc1C#N` (stereo not drawn), the activation was 0.327%.
`COc1ccc(-c2nc(Cn3c(=O)cc(C)c4c(C)nn(-c5ccccc5)c43)c(C)o2)c(OC)c1`: the activation was 0.643%.
Regarding `CCCNC(=O)c1ccc2c(c1)ncn2-c1ccc(C)cc1C`, the activation was -0.34%.
For `CCOC(=O)c1nnn(CC(=O)NC(=O)Nc2ccccc2F)c1C(=O)OCC` the value was 1.07%.
The result for `CC(NC(=O)CCc1cn(Cc2ccccc2Cl)c2ccccc12)c1ccccc1` (stereo not drawn) reads 0.58%.
For `CSc1ccc(NC(=O)Cn2nnnc2-c2ccccc2F)cc1` the value was 0.477%; for `COc1ccccc1N1CCN(S(=O)(=O)CCNC(=O)COc2ccc(F)cc2)CC1`, -0.566%.
For the molecule `O=[S+]([O-])(c1ccc(OC(F)(F)F)cc1)N1CCN([S+](=O)([O-])c2ccc3c(c2)OCCO3)CC1`, the activation is -0.283%.
For `COc1cccc(C(=O)Nc2ccc(-c3cc(C(F)(F)F)nn3-c3ccccc3)cc2)c1` the value was 1.81%; for `C=CCC1=C/C(=C\c2c(N)n3nc(CC(=O)N4CCOCC4)sc3nc2=O)C=C(OC)C1=O`, 162% (active); for `Cc1ccc2nc(N3C(=O)C(O)=C(C(=O)c4ccco4)C3c3cccc(O)c3)sc2c1` (stereo not drawn), 0.69%.
Turning to `Cc1c(Cl)cccc1NC(=O)N1CCN(C(=O)c2nsc3ccccc23)CC1`, the activation is -1.09%.
For `Cc1noc(/C=C/N(C)C)c1S(=O)(=O)N1CCCC(C(=O)Nc2cccc(F)c2)C1` (stereo not drawn) the value was -0.115%.
For `CCC(CC)c1nn2cc(-c3ccccc3)nc2s1` the value was 6.57%; for `CCC(=O)N1c2ccccc2CC1C(=O)N1CCN(c2cccc(OC)c2)CC1` (stereo not drawn), -0.304%; for `Oc1c(C(c2ccc(F)cc2)N2CCN(Cc3ccccc3)CC2)sc2nc(-c3ccco3)nn12` (stereo not drawn), -0.524%.
The result for `CCOC(=O)CNC(=O)c1cc2c(=O)n3cccc(C)c3nc2s1` reads -0.701%.
As to `O=C(NCc1nnc(C(=O)Nc2ccc(C(F)(F)F)cc2Cl)o1)c1ccccc1`, the activation is -2.31%.
The result for `Cc1ccc2nc(/C(C#N)=C/c3ccc(-c4ccc(C(=O)OC(C)C)cc4)o3)[nH]c2c1` reads 69.6% (active); that for `Cc1ccc(C2c3[nH]c4ccccc4c3CCN2C(=O)c2cccc(C)c2)cc1` (stereo not drawn), 0.132%.
In the case of `O=C1C(F)N([S+](=O)([O-])c2ccc3c(c2)OCCO3)CCN1[S+](=O)([O-])c1c(F)cccc1F` (stereo not drawn), the activation was 0.239%.
For `COc1ccc(-n2c(SCC(=O)Nc3ccc(Cl)c(C)c3)nc3n[nH]c(C)c3c2=N)cc1` the value was 0.481%.
The result for `O=C(CNC(=O)c1ccc(Cl)cc1Cl)OC(C(=O)Nc1cc(C(F)(F)F)ccc1Cl)c1ccccc1` (stereo not drawn) reads -0.435%; that for `COc1cc(/C=C(\C#N)c2nc3c(s2)CC(C)CC3)ccc1O` (stereo not drawn), 38.3% (active); that for `Cc1ccc(S(=O)(=O)c2cn(Cc3ccccc3)c3cc(N4CCCC4)c(F)cc3c2=O)c(C)c1`, 0.661%.
For `COc1ccc(-n2ccn(CC(=O)Nc3ccc(C)c(C)c3)c(=O)c2=O)cc1OC` the value was 0.851%.
Take `Cc1cc(C)cc(NC(=O)CSc2nc3nccnc3c(=O)n2CCc2c[nH]c3ccccc23)c1`: the activation is 0.728%.
The result for `COc1cc(/C=C2/SC(=S)N(Cc3ccccc3)C2=O)cc(OC)c1O` reads 33.6% (active).
The result for `Cc1ccc(CNC(=O)CCNS(=O)(=O)c2ccc3c(c2)oc(=O)n3C)cc1` reads -0.309%; that for `CCOC(=O)c1cc2c(=O)n3ccccc3nc2n(CCCOC)c1=NC(=O)C(C)Oc1ccccc1` (stereo not drawn), 0.485%.
For `Cc1ccccc1NC(=O)c1cc2c([nH]c1=O)CC(C)(C)CC2=O` the value was 1.28%; for `COc1ccc(C(=O)Nc2nonc2-c2ccc(OC)c(OC)c2)cc1Cl`, -1.06%.
For `C/C(=N\NC(N)=S)c1ccncc1`, the activation was 0.334%.
The result for `CCCCOc1ccc(CNC(=O)c2ccc3c(c2)N(C)C(=O)C2CCCCN32)cc1` (stereo not drawn) reads -0.251%; that for `CCOC(=O)c1cccc(NC(=O)c2cc(CN3CCCC3)on2)c1`, 0.429%.
